According to the supplement of paper PMC6555819:

System: VDR:RXRa (NR concentration 270 nM, RXRa partner concentration 90 nM)
Test: PBM binding z-score (relative to random genomic background probes); higher = stronger binding; sequences stand for … in GC…GCGATTGACAGCGTAGAATGAAGG
Description: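 Protein-binding microarray (Agilent 4x180K custom design, double-stranded 60-nt probes: 5' GC cap, 34-nt variable region, 24-nt constant primer region; full probe sequence given). Purified or IVT nuclear receptor:RXRα heterodimers (3:1 NR:RXRα, mostly 270:90 nM) or homodimers were incubated for 1 h in PBS with 2% milk and no ligand, then detected with Alexa488 antibodies. Fluorescence from o1-orientation probes (~5 replicates averaged) was converted to z-scores against 500 random hg19 background probes. Variable regions are seed direct-repeat (DR0–DR5) sites, all their single-nucleotide variants and half-site ablations.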

| Sequence | PBM binding z-score |
| --- | --- |
| CCGAGTAGGATATGGGGCATTCAGGCAACGGTGA | -0.284 |
| ATCGAAAGGTCGAGGTGAGCATAGAGAAAGGGAA | 2.36 |
| AGTCAAAGTTCACTGGGTAACGTAAGATTCAGCT | 4.34 |
| CCTGCTAGGTCATGGTCTGCTAATCTACAGTATG | 1.58 |
| ACAGACAGGTGGGTGAAGGTAACTCAGCTGGACG | -0.163 |
| TAGCCTAGGTCATGCGGGCGAGTATAGTGTCGGC | 1.72 |
| CGAACTAGGTCATTGACAGGGCAGTGAATAGTAA | 2.15 |
| CCGACTGGGGCATCAGGTTACCATAAGCCAGCCC | -0.451 |
| AGCTCTAGGTAACCAAGTTCAGTGAATGCCGAAC | 3.88 |
| TCATATAGGTTATACAGGTGAAAGTCGGCATCTA | 2.48 |
| GCAGATAGGTGAAACGCAGGTAACTCAGGGTGGC | -0.534 |
| TCTTGTAGATCAATAAAGGTTAAGAAAGTGCGCT | 2.18 |
| AGAACGAGGGCACGCTGACTTGATAGCAGAGTAG | 1.02 |
| TCTTGTAGCTCAACAGGAGGTTAAGAAAGATCGA | 0.0738 |
| GCCGCTAGGTCAACTGATGGTCAGCTAAAGCTCG | 1.45 |
| ATCGATAGGTCGAGGTGAGTATAGAGAAAGGGAA | 0.414 |
| CAAACTAGGTCACAGAGGTCTAAGTCCGTGCGTA | 4.9 |
| TATAGAGGGTCAAAGGCCAGAGTACGAATGTCGA | 3.83 |
| CCTCGGAGAACAGAAGGTCAGAGCTGTCCGCTTT | 1.03 |
| GCTGCAAGGTCAGGTTGGTCAGCTAACGGGTACG | 2.81 |

| Sequence | PBM binding z-score |
| --- | --- |
| ATCTCTAGGTAAGACTCAGTTCGGTGAAGAACGC | 0.216 |
| TCGAGTAGGTTAGCGGCATTCAGAATGGCGTCGA | -0.635 |
| TCTGCTAGGTCAACGATGGTCAGCTTATCTGCTA | 1.63 |
| GCATATAGGTAATACAAGGTGAATGTCCGATTGT | 0.106 |
| CGTGAAAGTTCAAGGTAACGTAACAGAAAGCAGC | 3.81 |
| CCGACTGGGGCAAACGTTACCATACTCAGTACGA | -0.23 |
| GATACAGGGTCAGCTAGAGGCCAGAATATGGAAA | 3.19 |
| ATCTCTAGGAAAAAGTTCAGTGAATCCCGAGGAT | 0.44 |
| CCTAGTTGGTCAAGGTCACACACGCTATAGGTAC | 4.26 |
| CCTACTGGGCCAAAGATCATTGATTCCAATGCTC | -0.31 |
| CGCCCAAGGTCAAAGGTCAGTGAAGAGATGACGG | 6.61 |
| TGAATGAGGTTGTAAGATCAGGGAACGTTGCAAA | -0.0386 |
| CGAACTAGGTCAAGGACAGTGAATCTCCGCACGC | 1.32 |
| CCTAATGGGCCATCAGGTCATTGATATCAACGTT | 2.04 |
| GCTTACGGGCCAAAGGTTATAGCATGAATAGAAT | 0.816 |
| CATACAGGCTCAGCTAGGCCAGAGTAGGGACGGC | -0.721 |
| CCTACTGGTCCAAAAAGGTCATTGATGCCGATAA | 4.99 |
| TCATATAGGTAAAGGTCAAAGTCGAACGATATGA | 4.77 |
| GCTGCTTGGTCAACTGATGGTCAGCTAAAGCTCG | -0.687 |
| ATATGTAGGTTACATCCGGGTAATTCAGGCTATG | 0.536 |
